# ELG1 genotox – qHTS screen for small molecules that induce genotoxicity in human embryonic kidney (HEK293T) cells expressing luciferase-tagged ELG1; HEK293T ELG1-luciferase reporter, luminescence, 16 h; actives 1.3% (n = 330,000); Potency, µM (top dose mostly 46 µM), most hits filed as activators; note: nearly all actives have a fitted effect of over 60% in size
#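 Step 1: seed 2,000 HEK293T ELG1-luciferase cells per well. Step 2: add compound or DMSO, incubate 16 hr at 37 °C. Step 3: ONE-Glo, 30 min at room temperature, read luminescence.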
# p53 reactivator – qHTS assay for re-activators of p53 using a Luc reporter. H1299 p53-A138V BP100-luciferase reporter, luminescence, 24 h. Potency, µM (doses to about 92.2 µM), actives largely listed as activators. actives 0.063% (n = 320,000). AID 504706, 2011; note: nearly all actives have a fitted effect of over 45% in size
#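 p53-null H1299 cells stably carrying temperature-sensitive p53-A138V and a BP100-luciferase reporter were pinned with compounds (4-point, 1:5 series) and held 24 hrs at 37 deg C. Luminescence was read 10 min after detection reagent.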
# Rab9 prom act – qHTS Assay for Rab9 Promoter Activators; Huh7 Rab9 promoter-luciferase reporter, luminescence, 24 h; Potency, µM (highest dose often 9.22 µM), usual class: activators; actives 2.8% (n = 320,000); note: nearly all actives have a fitted effect of over 60% in size
#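 Using Huh7 cells stably transfected with Rab9 promoter–luciferase, compounds were incubated 24 h at 37 °C, 5% CO2; luciferase luminescence was read 10 min after reagent addition.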
# SMN2 splice up – qHTS Assay for Enhancers of SMN2 Splice Variant Expression; HEK293 SMN2-luciferase splicing reporter, luminescence, 30-36 h; Potency, µM (titrated, usually from 46.1 µM), most hits filed as activators; actives 2.8% (n = 210,000); note: nearly all actives have a fitted effect of over 55% in size
#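 HEK293 cells carry an SMN2 […]–luciferase reporter in which exon 7 inclusion puts luciferase in frame. Cells were plated 10-12 h before compound addition, then incubated 30-36 h at 37C. ONE-Glo luminescence was read; sodium butyrate at 4.5 mM final served as control.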
# NPC1 prom act – qHTS Assay for NPC1 Promoter Activators. actives 2.4% (n = 320,000). Potency, µM (highest dose often 9.22 µM), actives largely listed as activators. Huh7 NPC1 promoter luciferase reporter, 24 h; note: nearly all actives have a fitted effect of over 60% in size
#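 Stably transfected Huh7 (NPC1 promoter→luciferase), 1500 cells/well in Opti-MEM + 10% FBS, 2 h settle, then compound 24 h at 37 °C. Luminescence after 10 min with Amplite reagent.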
# FLuc modulator – qHTS profiling assay for firefly luciferase inhibitor/activator using purifed enzyme and Km concentrations of substrates (counterscreen for miR-21 project). Luciferin 4-monooxygenase (Photinus pyralis), P08659. purified FLuc, Km substrates, luminescence inhibition. Potency, µM (series often up to 57.5 µM), hits mostly inhibitors. actives 6.9% (n = 360,000). AID 588342, 2011; note: nearly all actives have a fitted effect of over 55% in size
# Target sequence (P08659 whole entry, looked up): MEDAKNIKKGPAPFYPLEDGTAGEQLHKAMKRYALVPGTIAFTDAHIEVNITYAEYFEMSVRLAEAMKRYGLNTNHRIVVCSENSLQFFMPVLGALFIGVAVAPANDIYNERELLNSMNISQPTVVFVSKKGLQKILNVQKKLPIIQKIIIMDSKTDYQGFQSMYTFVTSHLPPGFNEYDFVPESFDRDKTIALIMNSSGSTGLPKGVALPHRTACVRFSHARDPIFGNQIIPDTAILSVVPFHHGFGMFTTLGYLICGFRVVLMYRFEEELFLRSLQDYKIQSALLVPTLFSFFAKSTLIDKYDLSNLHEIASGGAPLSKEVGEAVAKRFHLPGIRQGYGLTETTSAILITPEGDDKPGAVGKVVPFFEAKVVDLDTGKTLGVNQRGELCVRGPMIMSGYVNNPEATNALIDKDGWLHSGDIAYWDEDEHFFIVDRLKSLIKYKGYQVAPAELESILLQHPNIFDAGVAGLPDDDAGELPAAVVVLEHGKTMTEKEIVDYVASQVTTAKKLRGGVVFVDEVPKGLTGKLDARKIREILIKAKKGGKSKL
#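 Purified P. pyralis luciferase (10nM final) with 10uM D-luciferin and 10uM ATP (Km levels) in 50mM Tris acetate pH 7.5, 10mM Mg acetate, 0.01% Tween-20, 0.05% BSA; qHTS 6-point titration, ~60 µM downward; luminescence read.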
# Hits are given with their value; n = inactive; u = inconclusive; x = no result shown; [ ] = dose if it differs, or a comment. Compounds with a hit are over-represented: about 7.3% of the library has one in this group of screens. Calls come from the whole dose curve; as a rule, active = well fitted curve in the direction sought with a large enough effect; inconclusive = small, poorly fitted or top-dose-only effect, or another doubt; inactive = no such curve, though single readings can be large; an effect the other way counts as inactive or inconclusive.
SMILES,ELG1 genotox,p53 reactivator,Rab9 prom act,SMN2 splice up,NPC1 prom act,FLuc modulator
COc1ccc(-n2cc(-c3ccccc3)nc2SC)cc1,u,u,u,20µM,u,13.5µM
CN(C)c1ccc(N=Cc2ccco2)cc1,u,u,n,n,n,4.8µM
CCCc1cc(=O)n2c([nH]c3ccccc32)c1C#N,n,u,u,n,n,6.7µM
Fc1cccc2sc(Nc3nc4c(F)cccc4s3)nc12,n,n,u,16µM,u,4.3µM
C=CCn1c(=S)[nH]c2ccc(Br)cc2c1=O,n,n,n,n,n,n
COc1cccc(C(=O)Nc2ccncc2)c1OC,n,x,n,x,n,n
COc1ccc(C(=O)NCCCc2ccccc2)cc1OC,n,n,n,x,n,n
COc1ccc(/C=C/C(=O)Nc2ccc(OC)nc2)cc1,n,n,n,n,n,7.57µM
O=C(Nc1ccn(Cc2ccccc2)n1)c1ccc(F)cc1,u,n,2.82µM,n,2µM,6.75µM
Fc1ccccc1-c1nc2ccccc2[nH]1,u,n,1.8µM,x,3.5µM,9.5µM
C=CCn1c(C)cc(C(=O)COC(=O)COc2ccccc2C#N)c1C,n,u,n,x,n,1.7µM
COc1cccc(NC(=O)CN(C)C(=O)c2cc3ccccc3cc2OC)c1,n,n,n,x,n,n
O=[N+]([O-])c1cccc(-c2cc3ccccc3[nH]2)c1,u,n,n,x,u,n
Cc1ccccc1CNC(=O)c1sc2ncnc(N(C)C3CCCCC3)c2c1C,x,x,x,x,x,n
Cc1ccccc1OCC(=O)Nc1ccc(OCc2cc(=O)n3ccsc3n2)cc1,x,x,x,n,x,n
O=S(=O)(c1ccc(F)cc1)N1CCN(c2ccc(-c3ccccc3)nn2)CC1,n,n,n,n,n,n
COc1ccc(C(=O)Nc2ccc3c(c2)nc2n3CCSC2)cc1,u,u,u,n,2.8µM,7.6µM
O=C(NNC(=O)c1cc2ccccc2o1)c1ccc(F)cc1,n,n,n,x,n,16.9µM
O=C(CSc1nnc(-c2cccnc2)n1Cc1ccco1)Nc1nc(-c2ccc(F)cc2)cs1,n,n,n,n,n,15µM
CCN(C(=O)CSc1nc2ccccc2n1Cc1ccc(F)cc1Cl)c1ccccc1,x,x,x,x,x,n
CCCS/C(N)=N/N=C/c1ccccc1O,3.16µM,u,2.51µM,11.2µM,2.82µM,9.53µM
Cc1cc(C(=O)Nc2ccc(-n3c(C)nc4ccccc4c3=O)cc2)ccc1[N+](=O)[O-],x,x,x,x,x,n
COCC1CCN(C(=O)c2cc(COc3cc(C)c(Cl)c(C)c3)on2)C1 (configuration not stated),n[9.26 µM],u,4.47µM,x,u,16.9µM
Cc1ccc(-c2nnc(SCCC(=O)N3CCOCC3)o2)cc1,n,n,n,n,n,19µM
Cc1cc(C(=O)Nc2ccc(S(=O)(=O)N3CCCC3)cc2)no1,n,n,n,n,n,n
SMILES,ELG1 genotox,p53 reactivator,Rab9 prom act,SMN2 splice up,NPC1 prom act,FLuc modulator
COc1ccc(OC)c(NC(=O)c2ccc(Cl)cc2)c1,n,n,n,n,n,u
CCCn1c(C)cc(C(=O)COC(=O)c2nccnc2N)c1C,u,n,0.45µM,10µM,1.1µM,3.4µM
CCC(NC(=O)Nc1cc(OC)ccc1OC)c1c(-n2cccc2)sc2c1CCN(CC)C2 (configuration not stated),x,x,x,x,x,n
COc1ccc2oc(=O)c(-c3nc4ccc(C)cc4[nH]3)cc2c1,x,x,x,x,x,n
CCc1ccc(OCC(=O)Nc2ncn[nH]2)cc1,u,n,4.47µM,u,u,13.5µM
COc1ccccc1CNC(=S)NCc1ccc(F)cc1,n,n,n,x,n,n
O=C(N/N=C/C=N/NC(=O)c1ccco1)c1ccco1,n,n,n,x,n,n
Fc1ccc2nc(C3CCN(Cc4nc(CC5CC5)no4)CC3)[nH]c2c1,n,n,n,x,n,n
Cc1c(NC(=O)c2nc3ccccc3nc2N2CCCCC2)cccc1[N+](=O)[O-],x,x,x,n,x,n

# From PubChem BioAssay
